UDG counter: UDG inhibition counter-screen | FRET deamination/UDG coupled assay, UDG read, 4 h | Potency, µM (highest dose often 115 µM), inactives show at the highest dose activity change, negative = inhibition, actives largely listed as inhibitors | 0.14% of 91,000 active | AID 1347430; note: nearly all actives have a fitted effect of over 65% in size
AID inh: activation induced cytidine deaminase inhibition. Q9GZX7. AID deamination FRET fluorescence, UDG-coupled, 4 h. Potency, µM (series often up to 115 µM), hits mostly inhibitors. 0.32% of 91,000 active; note: nearly all actives have a fitted effect of over 25% in size
Target sequence (Q9GZX7 whole entry, looked up): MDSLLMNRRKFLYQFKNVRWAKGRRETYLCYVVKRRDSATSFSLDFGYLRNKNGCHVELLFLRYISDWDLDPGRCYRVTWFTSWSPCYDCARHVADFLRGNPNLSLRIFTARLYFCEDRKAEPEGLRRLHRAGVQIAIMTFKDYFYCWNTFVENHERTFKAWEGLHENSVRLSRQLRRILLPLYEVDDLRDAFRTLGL
* marks the source's active call; other numbers are inactive results; i = inactive; ? = inconclusive; [ ] = another dose, or the depositor's remark. Only some compounds are listed: those with a hit (about 0.47% of all), similar ones and a draw of the others. Calls come from the whole dose curve; as a rule, active = well fitted curve in the direction sought with a large enough effect; inconclusive = small, poorly fitted or top-dose-only effect, or another doubt; inactive = no such curve, though single readings can be large; an effect the other way counts as inactive or inconclusive. % is set by controls: 0 for no effect and ±100 for the full control effect; potency is the fitted concentration of half-maximal effect.

SMILES	UDG counter	AID inh
Cc1cc2c(C(C)C)c(O)c(O)c(C=O)c2c(O)c1-c1c(C)cc2c(C(C)C)c(O)c(O)c(C=O)c2c1O	-4%	79µM*
CCCOc1ccc(-c2cc(C(F)(F)F)c(C#N)c(SCCC(=O)O)n2)cc1	-21%	79µM*
COc1ccc(C2CC(=O)Nc3nc(N)sc32)cc1OC1CCCC1 (configuration not stated)	-16%	?
COc1cc(OC)cc(C(=O)Nc2ccc3nc(N4CCC(C)CC4)cc(C)c3c2)c1	?	40µM*
COc1ccc(S(=O)(=O)Cc2ccc(C(=O)N3CCN(c4cc(C)ccc4C)CC3)o2)cc1	89µM*	?
O=C1c2c(O)ccc(O)c2C(=O)c2c(NCCNCCO)ccc(NCCNCCO)c21	40µM*	10µM*
O=C(Nc1cccc(C(=O)Nc2ccc(S(=O)(=O)O)c3cc(S(=O)(=O)O)cc(S(=O)(=O)O)c23)c1)Nc1cccc(C(=O)Nc2ccc(S(=O)(=O)O)c3cc(S(=O)(=O)O)cc(S(=O)(=O)O)c23)c1	-8%	50µM*
CCCNC(=O)c1cc(-c2ccc(C)s2)nc2ccccc12	-3%	i
O/N=C1\CCCc2c1[nH]c1ccc(OCc3ccccc3)cc21	5%	i
CCCCc1cc(=O)oc2cc(OCC(=O)N3CCC(C(=O)NCCCO)CC3)ccc12	-9%	i
COc1ccc(C)cc1-n1nnnc1SCc1nc(C(C)C)no1	?	i
Cc1cc(C(F)(F)F)c(C#N)c(SCc2cccnc2)n1	6%	i
Cc1nc2nc(C)c(NC(=O)Nc3ccccc3C(F)(F)F)c(=O)n2[nH]1	0%	i
COc1ccc(-c2noc(CSc3nnc(-c4ccncc4)n3-c3ccc(OC)cc3)n2)cc1	79µM*	?
O=C(CSc1nccn1-c1ccc(Cl)cc1)Nc1ccc(Cl)c(Cl)c1	-5%	i
O=C(Cn1nc(Cc2cccnc2)c2ccccc2c1=O)N1CCN(c2ccc(F)cc2)CC1	-4%[57.5 µM]	i
CCOC(=O)c1cccc(NC(=O)c2oc3c(c2C)-c2nn(CC)cc2CC3)c1	?	40µM*
CCCCNc1nc(-c2ccc(N(CC)S(C)(=O)=O)cc2)cs1	-11%	i
CCOc1ccc(Oc2ccc(NC(=O)c3nn(C)c(=O)c4ccccc34)cc2)cc1	-13%	i
CCc1ccc(CNC(=O)C(CC)n2nc(C)c3c(C)n(-c4ccccc4)nc3c2=O)cc1 (configuration not stated)	-20%	71µM*
Clc1ccc(C=Nc2ccc(Nc3ccccc3)cc2)c(Cl)c1	-10%	i
COc1cc(/C=C(/C#N)C(=O)Nc2ccccc2C(F)(F)F)ccc1OCc1ccc(F)cc1	2%	i
Cc1ccc(C)c(N(C)C(=O)C2CCN(c3ncnc4c3nc3n4CCCCC3)CC2)c1	-10%	79µM*
CC1CCCCN1S(=O)(=O)c1cc2c3c(c1)CC(=O)N3CCC2 (configuration not stated)	89µM*	?
CSc1ccc(C)c(C(=O)Nc2ccc(C)cc2C)c1	-11%	i
SMILES	UDG counter	AID inh
Oc1ccc(N=Cc2ccc3ccccc3c2)cc1	?	14µM*
NNC(=O)c1cc(N)cc([N+](=O)[O-])c1	-7%	i
Cc1cccc(-n2nnnc2C2(N3CCCC3)CCCC2)c1	0%	i
CCCOc1ccc(-c2nn(-c3ccccc3)cc2C2NC(=O)NC(C)=C2C(=O)OC)cc1 (configuration not stated)	-22%	?
COc1ccc(Cl)cc1NC(=O)C1CCN(c2nccnc2Oc2ccccc2C)CC1	89µM*	i
Cc1ccc(CSC2=Nc3ccccc3C3=NC(CCC(=O)NCc4cccs4)C(=O)N23)cc1 (configuration not stated)	-1%	89µM*
Cc1ccc(NC(=O)c2c(C)oc3ncnc(N4CCCCC4)c23)cc1Cl	?	i
COc1ccc(OC)c(NC(=O)NC(C)C(=O)N2CCc3ccccc32)c1 (configuration not stated)	-9%	i
Oc1ccc(NCc2ccccc2OCc2ccccc2)cc1	79µM*	32µM*
COC(=O)c1ccc(NC(=O)CN(Cc2ccccc2)S(=O)(=O)c2ccc(C)cc2)cc1	22%	i
O=C(CSc1nnc(-c2ccccc2)o1)N1CCCc2ccccc21	-6%	?
C/C(=N\Nc1c(Cl)cc(Cl)cc1Cl)c1ccc(Cl)cc1Cl	14%	i
CCn1cc(S(=O)(=O)c2ccc(OC)cc2)c(=O)c2cc(F)c(N3CCCCCC3)cc21	-9%	i
CCCOc1ccc(C(=O)N(Cc2ccc(C(C)C)cc2)C2CCS(=O)(=O)C2)cc1 (configuration not stated)	-18%	?
CCCCNC(=O)c1cnn2c(C)c(Cc3c(C)cc(C)cc3C)c(C)nc12	-28%	?
O=C(C1CC1)N(Cc1ccc2c(c1)CN(S(=O)(=O)c1ccccc1F)CCO2)c1ccccc1	0%	?
Cc1ccc(N(Cc2cccs2)C(=O)COc2cccc(C)c2)cc1	1%	?
CCCCc1ccc(C(=O)COC(=O)c2cc(S(C)(=O)=O)ccc2C)cc1	1%	i
COc1ccc(C2CC(=O)Nc3ccsc32)cc1OCC(N)=O (configuration not stated)	-1%	i
CC(=O)N1CCc2c(sc3c2c(=O)n(Cc2ccccc2)c(=O)n3Cc2ccccc2F)C1	-18%	?
